Screening data (PubChem BioAssay)
Hits are enriched below; roughly 4.3% of the tested compounds scored in any of these assays.
MITF act – MITF TRPM1 promoter activation in melanoma cells | SK-MEL-5 TRPM1-promoter luciferase, 24 h; % of positive control, neutral wells = 0 | activation, % at 12.5 µM | actives 0.75% (n = 300,000);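 active means mean activation of at least 80% with every replicate also reaching 80%; inconclusive means mean reaches 80% but some replicate falls short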
Wnt bcat act – activates Wnt/beta-catenin signaling in a reporter cell assay. activator, plate reader. activation, % at 9.35 µM. actives 1.2% (n = 300,000); in the data active means activation above about 30%, passing the limit was not always enough; inconclusive means no clear call, values can overlap the other calls
esBAF inh – blocks esBAF chromatin remodeling in mouse ES cells | Bmi1-luciferase knock-in reporter, 24 h; 100% = twice the neutral-well signal | reporter increase, % at 12.5 µM | actives 2% (n = 350,000); in the data active means activation above about 40%; inconclusive means no clear call, values can overlap the other calls;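 further: a rise in the Bmi1 reporter signal indicates esBAF inhibition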
HSF1 inh – HSF1 inhibition. activity change, negative = inhibition, % at 7.5 µM (by protocol). AID 2098. NIH3T3-HGL HSE-luciferase, MG132-induced, luminescence 8 h; stronger effect = lower value. actives 0.77% (n = 300,000);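 active means more than half of replicate wells show activity change below -50%, luminescence cut by over half; inconclusive means some wells, but at most half, below -50%; inactive means no replicate well below -50%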;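 further: luciferase reports HSF-1 transcriptional activity via heat shock element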
SMARCA2 activ – increases SMARCA2 function in MMTV reporter cells | activation, % at 9.1 µM | MG213 cells, MMTV-luciferase reporter, dexamethasone, overnight | AID 652017 | actives 1% (n = 370,000); in the data active means activation above about 7.8%
HSF-1 act – increases HSF-1 driven luciferase reporter signal; NIH3T3-HGL HSF-1 luciferase reporter, MG132, 8 h; 100% = twice DMSO control signal; activation, % at 9 µM; actives 1.7% (n = 300,000);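 active means mean replicate activation of at least 50% with a set share of replicates each reaching 50%; inconclusive means only one of those two conditions met; inactive means mean below 50% and too few replicates reaching it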
SMARCA2 act conf – SMARCA2 activation, confirmation screen; activation, % at 9.1 µM; shares compounds with SMARCA2 activ; MG213 cells, MMTV-luciferase with dexamethasone, luminescence, overnight; MG213 cells expressing E1A, Rb sequestered; DMSO wells 0%, reference activator 100%; AID 652260; actives 30% (n = 3,500);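 active means activation above its plate's cutoff, the mean activation of tested wells plus 3 SD, cut at about 7.9% in these data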
VP16 Luc act – activates GAL4-VP16 luciferase, flagging SMARCA2 activator hits | shares compounds with SMARCA2 activ | HEK293 GAL4-VP16 pG5luc reporter, luciferase luminescence; scaled: DMSO wells 0%, SAHA wells 100% | activation, % at 9.1 µM | actives 41% (n = 3,500);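 active means activation above the solvent-only control well mean plus 3 SD, averaged across control plates, cut at about 5.2% in these data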
Hits are given with their value; n = inactive; u = inconclusive; x = no result given.

SMILES	MITF act	Wnt bcat act	esBAF inh	HSF1 inh	SMARCA2 activ	HSF-1 act	SMARCA2 act conf	VP16 Luc act
O=C1/C(=C/c2cccs2)Cc2ccccc21	n	u	n	n	9.6	n	8.3	n
O=C(N/N=C/c1ccco1)Nc1ccccc1	n	38.5	n	n	10.5	n	n	14.1
O=C1CC(Cc2ccccc2)C(=O)N1Cc1ccco1 (stereo unspecified)	n	x	n	n	x	n	x	x
COC(=O)c1c(C)[nH]c(C(=O)CN2C(=O)C3CC=CCC3C2=O)c1C (stereo unspecified)	n	n	u	x	9.0	x	n	n
Cc1ccccc1/C=N/Nc1ccnc2cc(Cl)ccc12	n	n	x	n	n	n	x	x
O=C(/C=C\Nc1ccc2c(c1)OCO2)c1cccs1	n	n	n	n	10.4	n	9.8	n
O=C(NCCN1C(=O)S/C(=C\c2ccc(Cl)cc2Cl)C1=O)C1=COCCO1	n	n	n	n	8.1	n	n	n
Cc1nc2ccc(-c3nc4ccccc4[nH]3)cc2[nH]1	n	u	x	n	15.6	u	13.9	12.4
Cc1ccc(C(=O)OCC(=O)NCCNC(=O)COC(=O)c2ccc(C)s2)s1	n	n	n	n	n	n	x	x
CCC(C)c1ccc(OCCN2CCCC2)cc1 (stereo unspecified)	n	n	n	n	9.2	n	n	n
O=c1cc(-c2ccc(O)c(O)c2)oc2ccc3ccccc3c12	n	n	x	x	8.2	x	n	5.2
CCCN1C[C@H](C)[C@H](OC)CN(C)C(=O)c2cc(NC(=O)COC)ccc2OC[C@@H]1C	x	x	n	x	x	x	x	x
COCCCn1c(=O)/c(=C\c2ccccc2OC(F)F)s/c1=C(/C#N)C(=O)NC(C)C	n	n	x	n	14.0	n	n	n
Cc1cc(C)c2nc(SCC#N)cc(C)c2c1	n	x	n	n	n	n	x	x
C=C(C)CSc1nnc(-c2ccc(OC)cc2)n1N	n	n	n	n	9.5	n	n	n
CCOC(=O)CNC(=O)c1ccc(Cl)s1	n	n	n	n	n	n	x	x
COc1cccc(N2CCN(c3nc(-c4ccccc4C)cc(=O)[nH]3)CC2)c1	x	n	n	n	13.3	n	36.0	n
CO[C@@H]1CN(C)C(=O)c2ccc(NC(C)=O)cc2OC[C@H](C)N(Cc2ccccc2F)C[C@H]1C	x	x	n	x	x	x	x	x
Cc1cccc(NC(=O)COC(=O)c2cccc(S(=O)(=O)N3CCCCCC3)c2)c1	n	n	n	x	n	x	x	x
CCOC(=O)N1CCN(c2c(N3CCC(N4CCCCC4)CC3)c(=O)c2=O)CC1	n	n	n	n	8.0	n	n	n
CCC(=O)Nc1ccc2c(c1)nc(CCNC(=O)c1ccco1)n2C	n	n	n	n	n	n	x	x
O=C(NCc1nnc2c(C(F)(F)F)cc(Cl)cn12)c1cccnc1	n	n	n	n	9.5	n	n	n
O=C(Nc1ccc2c(c1)[C@H]1C[C@H](CC(=O)N3CCOCC3)O[C@@H](CO)[C@H]1O2)C1CCC1	x	x	n	x	x	x	x	x
CC1(C)Cc2c(sc(NC(=O)COc3cccc4ccccc34)c2C#N)C(C)(C)N1	x	n	n	n	54	n	41	n
CCCn1nnnc1NC(=O)c1ccc(C)cc1Cl	n	n	n	n	8.0	n	n	n
SMILES	MITF act	Wnt bcat act	esBAF inh	HSF1 inh	SMARCA2 activ	HSF-1 act	SMARCA2 act conf	VP16 Luc act
COc1ccc(-c2csc(C(O)c3ccc(F)cc3)n2)cn1 (stereo unspecified)	x	n	n	x	8.1	x	n	n
Cc1ccsc1C(=O)OCC(=O)Nc1nnc(-c2ccccc2)o1	n	n	n	n	n	n	x	x
Cc1cc(C)c(OCC(=O)OCC(=O)N2CCN(C(=O)c3ccco3)CC2)c(C)c1	n	n	n	n	n	n	x	x
COc1ccc(C(NC(C)=O)c2cc(Cl)c3cccnc3c2O)cc1 (stereo unspecified)	x	n	n	n	n	n	x	x
O=C(CCSCc1ccccc1F)N1CCN(c2ccccn2)CC1	n	n	x	n	12	n	n	5.7
COc1ccc(NC(=O)N(C)C[C@H]2OCCCC[C@@H](C)Oc3ccc(NS(=O)(=O)c4ccc(Cl)cc4)cc3C(=O)N([C@H](C)CO)C[C@@H]2C)cc1	x	x	n	x	x	x	x	x
c1ccc2c(c1)Cc1cc3ccccc3nc1-2	n	44.4	n	n	8.8	u	12.8	10.5
C[C@H](CO)N1C[C@H](C)[C@H](CN(C)Cc2ccccc2)Oc2cc(C3=CCCC3)ccc2S1(=O)=O	x	x	n	x	x	x	x	x
COc1ccc(-n2nc3cc(C)c(N)c(Br)c3n2)cc1	x	n	n	n	8.4	n	11	11
COc1ccc(NC(=O)c2ccc(NCC3CCCO3)c([N+](=O)[O-])c2)cc1 (stereo unspecified)	n	n	x	n	n	n	x	x
CC(=O)Nc1nc(=O)c2ccccc2s1	n	n	n	n	8.3	n	n	n
CCC(CC)c1nnc(NC(=O)COc2ccc3c(c2)OCO3)s1	n	n	n	n	n	n	x	x
Cc1cccc(-c2noc(CCc3ccccc3)n2)c1	x	u	63	n	11	n	n	6.7
CCC1(c2ccc(Cl)cc2)NC(=S)N(c2ccc(C)cc2)N1 (stereo unspecified)	n	x	x	n	9.3	61	n	n
Cc1c(-c2ccccc2)n[nH]c1C(=O)NN	n	n	x	x	n	x	x	x
CC(C)NC(=O)N1C[C@H]2[C@@H](c3ccccc31)[C@@H](CO)N2C(=O)c1ccccc1	x	x	n	x	x	x	x	x
CO[C@@H](CN(C)Cc1nccs1)[C@H](C)CN([C@H](C)CO)S(=O)(=O)c1ccc(C)cc1	x	x	n	x	x	x	x	x
CC(C)(C)C1CCC(=NNc2nc3ccccc3[nH]2)CC1 (stereo unspecified)	n	n	x	n	n	n	x	x
Cc1noc(C)c1NC(=O)N(C)C[C@@H]1Oc2ccc(NC(=O)Nc3cccc4ccccc34)cc2CC(=O)N([C@@H](C)CO)C[C@@H]1C	x	x	n	x	x	x	x	x
CSc1ccc(/C=N/Nc2cccc(C(=O)O)c2)cc1	n	x	x	x	x	x	x	x
COc1cc(C2Oc3ccccc3C=C2[N+](=O)[O-])cc(OC)c1OC (stereo unspecified)	x	n	x	x	21	x	n	n
O=C(Nc1ccc(Cl)cc1)N[C@@H]1CC[C@H](CCNS(=O)(=O)c2ccccc2F)O[C@H]1CO	x	x	n	x	x	x	x	x
CCOc1ccc(C=NNC(=O)c2cc(-c3ccc(Cl)cc3)n[nH]2)cc1	x	x	x	x	n	x	x	x
